Inconclusive results are not listed. The source made the active and inactive calls. How the source made its calls: active means hit-call score of the fitted dose curve at least 0.9, where 1 is the maximum; inconclusive means response in the unintended direction; inactive means score below 0.9.

A short description of the test: ACEA_ER_AUC_viability: ACEA Biosciences xCELLigence Real-Time Cell Analysis on Estrogen Receptor Agonism for Viability (AID 2283782).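 Further: continuous compound exposure with impedance area under curve over 80 h; hit means loss of impedance signal meaning reduced cell growth or viability.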 A digest of the protocol:
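T-47D human breast cells in phenol red-free RPMI1640 with 10% charcoal-stripped FBS were dosed with an 8-point 1:4 dilution series from 100 uM top final concentration, in duplicate. Impedance-based growth was followed for 80 h; AUC analysed versus DMSO.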
Take `Cc1c(C)c([N+](=O)[O-])c(C(C)(C)C)c([N+](=O)[O-])c1C`: the call was inactive. Same read-out and setting: the value for `O=C1CC2CC1C1CCCC21` (configuration not stated) was “inactive”. For the compound `COC(=O)c1ccccc1OC`, the half-maximal activity concentration (AC50) is 50 µM (active). On the same count and under the same terms, for `C/C=C\C/C=C/CCCCCCCCOC(C)=O` the value was 82.3 µM (active).

On to `CC(=O)C=CC1C(C)=CCC(C)C1(C)C` (configuration not stated), for which the compound was called inactive. On the same count and under the same terms, the value for `c1ccc2c(c1)ccc1ncccc12` was “inactive”. Regarding `CCc1c(C(=O)O)c(=O)cnn1-c1ccc(Cl)cc1`, the AC50 is 31.4 µM (active). With `Nc1cccc(C(F)(F)F)c1`, the result was inactive. As to `Cc1cccc(C(=O)O)c1`, the compound was called inactive. Still for that read-out and setting: for `O=C1CCC(=O)N1Cl` the value was “inactive”.

In the case of `CC(CC=O)c1ccccc1` (configuration not stated), the AC50 is 50 µM (active). As for `OCCCS`, the AC50 is 44.4 µM (active). With `CCCC(C)CCC(C)=O` (configuration not stated), the result was inactive. Turning to `CCC(C)C=O` (configuration not stated), the AC50 is 39.7 µM (active). For `CO[Si](OC)(OC)c1ccccc1`, the result was inactive. `CCOc1nc(F)cc2nc(S(=O)(=O)Nc3c(Cl)cccc3C(=O)OC)nn12`: the call was inactive. As for `CCC(Cc1ccccc1)(C(=O)c1ccc(N2CCOCC2)cc1)N(C)C` (configuration not stated), the concentration at half-maximal activity (AC50) is 88.7 µM (active).

As to `COC(=O)/C=C\C(=O)O`, the outcome was inactive. The same measure, in the same setting: for `O=C1CCCC(=O)O1` the value was “inactive”. Still for that read-out and setting: the value for `COc1cc(C)ccc1C(C)C` was “inactive”; that for `CC(=O)CC(N)=O` was “inactive”. Take `O=C1CCCCCCCCCCCCCCCO1`: the result was inactive. In the case of `O=P(O)(O)Oc1ccccc1`, the AC50 was 50 µM (active). As to `CCCCCCCCc1ccc(Nc2ccc(CCCCCCCC)cc2)cc1`, the result was inactive. Still for that read-out and setting: the value for `C=C(C)C(=O)OCC(C)C` was “inactive”; that for `CC(C)COC(=O)C=Cc1ccccc1` was “inactive”; that for `CCCCCC(C)O` (configuration not stated) was “inactive”.

Turning to `Cc1cccc(N)n1`, the compound was classed as inactive. For `Cn1c(=O)[nH]c2ncn(C)c2c1=O`, the call was inactive. As for `c1ccc(-c2ccccn2)nc1`, the AC50 is 34.1 µM (active). Turning to `CCCCCCC(O)CO` (configuration not stated), the AC50 is 40 µM (active). As to `CC/C=C\CCOC(=O)CCCCC`, the call was inactive. On to `C=CCCCCCCCCC(=O)OCCCC`, for which the AC50 is 50 µM (active).

For the compound `CCCCCCCCCCCCCCCC(=O)OCC`, the call was inactive.

On to `CC(=O)OCCC1CCCCC1`, for which the call was inactive.

For `CC1(C)[C@H]2CC[C@]1(C)C(=O)C2`, the compound was called inactive. Same read-out and setting: for `CC1(C)S[C@@H]2[C@H](NC(=O)COc3ccccc3)C(=O)N2[C@H]1C(=O)O` the value was “inactive”.

For the origin of these results see PubChem BioAssay (EPA / NIEHS).
